The list shows a part of the results. Activity calls are given as the source filed them. Unless noted, how the calls were made is not given here.

Inhibition data for 14 compounds are collected here from PubChem BioAssay.

Chain of Sentrin-specific protease 8 (Homo sapiens) (Q96LD8 whole entry, looked up): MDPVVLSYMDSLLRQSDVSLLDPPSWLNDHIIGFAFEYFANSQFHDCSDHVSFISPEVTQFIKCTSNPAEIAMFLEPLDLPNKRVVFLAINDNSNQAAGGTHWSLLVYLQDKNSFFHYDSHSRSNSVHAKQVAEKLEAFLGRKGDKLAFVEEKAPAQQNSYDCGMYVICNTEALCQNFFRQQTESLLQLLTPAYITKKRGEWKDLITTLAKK

One test concerns the target Sentrin-specific protease 8 (Homo sapiens) (UniProt Q96LD8). The experiment in a line: SENP8 protease inhibitors, retest, confirmation, biochemical, luminescence, single concentration (AID 488912;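 active means mean inhibition across replicates above about 50%, limit read from the data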). To be noted: Recombinant SENP8, Z-RLRGG-aminoluciferin luminescence, 60 min; at 12.5 µM; stronger effect = higher value.
By inhibition is commonly meant the change of the read-out against control, counted positive when it falls. As for `COc1ccccc1N=Cc1c(O)c2ccccc2oc1=O`, the inhibition is 43.2% (inactive).
Still for that read-out and setting: to `O=[N+]([O-])c1ccc(C=Nc2ccc(Cl)cc2Cl)s1` belongs 9.7% (inactive).
For `COc1cccc2sc(Nc3nc(C)c(C(C)=O)s3)nc12`, the inhibition is 51.3% (active).

Another test deals with Sentrin-specific protease 6 (Homo sapiens) (UniProt Q9GZR1). Briefly: SENP6 protease inhibitors, confirmation, biochemical, luminescence, single concentration (AID 488915;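 active means mean inhibition above about 50% in the one-dose retest, limit read from the data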). To be noted: recombinant SENP6, Z-RLRGG-aminoluciferin luminescence; at 12.5 µM; stronger effect = higher value.
Chain of Sentrin-specific protease 6 (Homo sapiens) (Q9GZR1 628-1112 limits assumed): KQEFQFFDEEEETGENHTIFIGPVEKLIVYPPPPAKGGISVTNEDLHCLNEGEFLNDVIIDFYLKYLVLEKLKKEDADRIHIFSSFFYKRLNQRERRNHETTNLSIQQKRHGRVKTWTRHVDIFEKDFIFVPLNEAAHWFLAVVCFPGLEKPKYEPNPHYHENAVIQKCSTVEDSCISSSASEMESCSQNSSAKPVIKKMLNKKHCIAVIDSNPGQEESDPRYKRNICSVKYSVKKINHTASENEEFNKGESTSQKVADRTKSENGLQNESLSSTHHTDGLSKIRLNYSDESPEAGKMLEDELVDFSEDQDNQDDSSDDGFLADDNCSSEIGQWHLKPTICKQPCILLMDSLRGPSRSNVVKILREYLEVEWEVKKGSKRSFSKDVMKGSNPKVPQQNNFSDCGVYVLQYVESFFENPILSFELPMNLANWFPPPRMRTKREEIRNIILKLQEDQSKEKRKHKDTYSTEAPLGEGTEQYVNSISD
As for `COc1ccccc1N=Cc1c(O)c2ccccc2oc1=O`, the inhibition was 53.7% (active).
In the case of `O=[N+]([O-])c1ccc(C=Nc2ccc(Cl)cc2Cl)s1`, the inhibition is 19.4% (inactive).
On to `COc1cccc2sc(Nc3nc(C)c(C(C)=O)s3)nc12`, for which the inhibition is 47.9% (inactive).

The target in the next test is Sentrin-specific protease 7 (Homo sapiens) (UniProt Q9BQF6). Briefly: SENP7 protease inhibitors, retest, confirmation, biochemical, luminescence, single concentration (AID 488917;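 active means mean inhibition above about 50% in the one-dose retest, limit read from the data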). To be noted: recombinant SENP7, Z-RLRGG-aminoluciferin luminescence, 40 min; at 12.5 µM; stronger effect = higher value.
Chain of Sentrin-specific protease 7 (Homo sapiens) (Q9BQF6 706-1050 limits assumed): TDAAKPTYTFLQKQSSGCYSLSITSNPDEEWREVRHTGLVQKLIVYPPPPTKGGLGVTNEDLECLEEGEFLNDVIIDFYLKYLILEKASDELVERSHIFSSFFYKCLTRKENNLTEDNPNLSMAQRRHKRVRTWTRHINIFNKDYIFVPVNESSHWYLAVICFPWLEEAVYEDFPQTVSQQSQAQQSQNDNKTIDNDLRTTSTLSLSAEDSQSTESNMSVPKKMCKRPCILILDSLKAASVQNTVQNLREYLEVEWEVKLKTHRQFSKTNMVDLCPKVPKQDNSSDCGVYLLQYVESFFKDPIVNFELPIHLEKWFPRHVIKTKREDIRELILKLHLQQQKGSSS
Consider `COc1ccccc1N=Cc1c(O)c2ccccc2oc1=O`, for which the inhibition was 49.6% (inactive).
On the same count and under the same terms, next, `O=[N+]([O-])c1ccc(C=Nc2ccc(Cl)cc2Cl)s1`: 18.5% (inactive); `COc1cccc2sc(Nc3nc(C)c(C(C)=O)s3)nc12`: 83.9% (active).

Another test deals with Caspase-3 (Homo sapiens) (UniProt P42574). The experiment in a line: caspase-3 protease inhibitors, confirmation, selectivity assay for SENP inhibitor project, biochemical, single concentration (AID 488918;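 active means mean inhibition above about 50%, limit read from the data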;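 further: plate controls were enzyme with DMSO for no effect and wells without caspase-3 for full effect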). The conditions noted are these: purified caspase-3, Z-DEVD-aminoluciferin luminescence, 60 min; at 12.5 µM; stronger effect = higher value.
Chain of Caspase-3 (Homo sapiens) (P42574 28-227 limits assumed): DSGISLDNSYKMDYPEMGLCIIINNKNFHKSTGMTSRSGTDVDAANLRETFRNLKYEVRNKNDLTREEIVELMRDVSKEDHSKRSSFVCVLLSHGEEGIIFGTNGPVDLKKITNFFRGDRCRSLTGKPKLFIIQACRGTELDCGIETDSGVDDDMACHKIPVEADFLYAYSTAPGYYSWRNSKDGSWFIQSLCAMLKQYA
For the compound `COc1ccccc1N=Cc1c(O)c2ccccc2oc1=O`, the inhibition was 19.3% (inactive).
On to `O=[N+]([O-])c1ccc(C=Nc2ccc(Cl)cc2Cl)s1`, for which the inhibition was 7.4% (inactive).
As for `COc1cccc2sc(Nc3nc(C)c(C(C)=O)s3)nc12`, the inhibition is 56.6% (active).

Tested on in the next test: not listed separately
The experiment in a line: luciferase luminescence interference by compounds, confirmation, artefact control for SENP inhibitor project, biochemical, single concentration, SENP8 reaction pre-completed (AID 488919;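 active means mean inhibition above about 50% when retested at one dose, limit read from the data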;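 further: plate controls were DMSO wells with completed reaction for no effect and substrate without enzyme for full effect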). The conditions noted are these: Pre-incubated SENP8/Z-RLRGG-aminoluciferin, at 12.5 µM, stronger effect = higher value.
For `COc1ccccc1N=Cc1c(O)c2ccccc2oc1=O`, the inhibition was 27.7% (inactive).
On to `O=[N+]([O-])c1ccc(C=Nc2ccc(Cl)cc2Cl)s1`, for which the inhibition is 8.1% (inactive).
Turning to `COc1cccc2sc(Nc3nc(C)c(C(C)=O)s3)nc12`, the inhibition is 72.3% (active).

The target of another test is Protein Mdm4 (Homo sapiens) + E3 ubiquitin-protein ligase Mdm2 (Homo sapiens) (UniProt O15151+Q00987). Briefly: retested Mdm2-MdmX interaction blockers, confirmation, cell-based, luminescence, single concentration, set 2 (AID 504601;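 active means mean inhibition of the luminescence signal across two replicates at or above 26 percent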). To be noted: SaOS-2 split-luciferase Mdm2/MdmX complementation, at 8 µM, stronger effect = higher value.
Chain of Protein Mdm4 (Homo sapiens) + E3 ubiquitin-protein ligase Mdm2 (Homo sapiens) (O15151 whole entry, looked up): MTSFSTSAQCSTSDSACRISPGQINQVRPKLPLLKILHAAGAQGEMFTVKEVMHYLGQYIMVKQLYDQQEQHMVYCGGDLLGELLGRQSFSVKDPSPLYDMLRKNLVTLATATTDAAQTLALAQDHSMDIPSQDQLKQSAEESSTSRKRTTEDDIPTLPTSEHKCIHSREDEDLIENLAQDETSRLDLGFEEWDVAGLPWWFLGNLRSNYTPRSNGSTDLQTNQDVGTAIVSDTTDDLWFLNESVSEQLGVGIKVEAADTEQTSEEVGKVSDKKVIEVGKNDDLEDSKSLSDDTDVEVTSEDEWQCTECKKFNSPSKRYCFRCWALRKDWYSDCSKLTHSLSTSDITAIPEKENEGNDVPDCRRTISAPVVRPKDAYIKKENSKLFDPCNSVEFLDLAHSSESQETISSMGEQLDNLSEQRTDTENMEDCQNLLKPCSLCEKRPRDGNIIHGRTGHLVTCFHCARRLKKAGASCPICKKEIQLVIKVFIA
Chain of Protein Mdm4 (Homo sapiens) + E3 ubiquitin-protein ligase Mdm2 (Homo sapiens) (Q00987 whole entry, looked up): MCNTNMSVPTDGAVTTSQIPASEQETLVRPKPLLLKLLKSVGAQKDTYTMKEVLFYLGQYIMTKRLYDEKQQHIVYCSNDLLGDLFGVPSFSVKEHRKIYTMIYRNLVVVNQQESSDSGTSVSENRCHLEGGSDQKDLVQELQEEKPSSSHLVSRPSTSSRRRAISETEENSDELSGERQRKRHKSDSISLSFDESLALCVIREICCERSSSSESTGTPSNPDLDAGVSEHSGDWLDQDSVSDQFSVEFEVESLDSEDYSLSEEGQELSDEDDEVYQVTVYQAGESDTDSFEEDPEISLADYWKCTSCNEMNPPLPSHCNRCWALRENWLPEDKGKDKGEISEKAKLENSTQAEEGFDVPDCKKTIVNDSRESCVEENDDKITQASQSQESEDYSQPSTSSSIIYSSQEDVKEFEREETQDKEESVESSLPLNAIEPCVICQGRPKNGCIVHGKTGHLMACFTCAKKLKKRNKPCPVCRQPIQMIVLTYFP
On to `COc1ccc2c(c1OC)C(=O)OC2Nc1nc(-c2ccccc2)cs1` (stereo not given), for which the inhibition is 103% (active).
On to `Cc1cccc(CS(=O)(=O)c2ncc(Cl)c(C(=O)Nc3ccc(F)cc3)n2)c1`, for which the inhibition was 103% (active).
`N#Cc1cccc(NC(=O)COC(=O)c2ccccc2C(=O)c2ccc(Cl)c([N+](=O)[O-])c2)c1`: the inhibition was 103% (active).
For the compound `CSc1nnc(NC(=O)c2nc(S(=O)(=O)Cc3ccc(C)cc3)ncc2Cl)s1`, the inhibition was 100% (active).
Turning to `CSc1nc(-c2ccccc2)nc(C(Cl)Cl)n1`, the inhibition was 97.7% (active).

Tested on in a further test: not listed separately
The experiment in a line: inhibition of Brca1/Bard1 split-luciferase complementation, confirmation, counter-screen for Mdm2/MdmX interaction inhibitor project, luminescence, single concentration (AID 504668). The conditions noted are these: Brca1/Bard1 bimolecular luciferase complementation counterscreen, at 8 µM, stronger effect = higher value.
With `COc1ccc(-c2cc(C(F)(F)F)nc(S(C)(=O)=O)n2)cc1OC`, the inhibition was 24.3% (active).
Take `OCCNc1nc(Nc2ccc(Cl)c(Cl)c2)nc2ccccc12`: the inhibition was 24.3% (active).
On to `Oc1c(CN2CCN(c3ccc(F)cc3)CC2)cc(Cl)c2cccnc12`, for which the inhibition is 25.7% (active).
Still for that read-out and setting: to `CC(C)(C)Nc1nc(-c2ccccn2)nc2ccccc12` belongs 23.3% (active); to `Nc1nc(CC(=O)CSc2ccc(Cl)cc2)nc(Nc2ccc(F)cc2)n1`, 29.2% (active).
As to `CC1(C)CCSC(/C=C/c2ccccc2)=N1`, the inhibition was 30.5% (active).

Tested on in a further test: not listed separately
The experiment in a line: inhibitors of PAF-induced NF-kB signaling, retest, confirmation, cell-based, GFP fluorescence, single concentration (AID 602472; in the data active means inhibition above about 40%;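 further: stimulus PAF is a Pseudomonas aeruginosa filtrate and not platelet activating factor; plate controls were DMSO wells with stimulus for no effect and unstimulated DMSO wells for full effect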). To be noted: KKLEB CF airway cells, overnight, at 5 µM, stronger effect = higher value.
As to `COc1ccc2c(c1OC)C(=O)OC2Nc1nc(-c2ccccc2)cs1` (stereo not given), the inhibition is 106% (active).
Turning to `OCCNc1nc(Nc2ccc(Cl)c(Cl)c2)nc2ccccc12`, the inhibition is 81.5% (active).
For `Cc1cccc(CS(=O)(=O)c2ncc(Cl)c(C(=O)Nc3ccc(F)cc3)n2)c1`, the inhibition was 44% (active).
For the compound `N#Cc1cccc(NC(=O)COC(=O)c2ccccc2C(=O)c2ccc(Cl)c([N+](=O)[O-])c2)c1`, the inhibition was 108% (active).
In the case of `CC1(C)CCSC(/C=C/c2ccccc2)=N1`, the inhibition was -24.9% (inactive).

Tested on in the next test: not listed separately
The experiment in a line: HIF-2a reporter inhibitor retest, confirmation, luminescence, 786-0 RCC cells (AID 651580;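 active means mean inhibition across four replicates of at least 40 percent at the single tested concentration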). To be noted: HIF-2a luciferase reporter luminescence, overnight, at 18.8 µM, stronger effect = higher value. In general terms: A reporter such as luciferase makes a cellular process visible.
Take `COc1ccc2c(c1OC)C(=O)OC2Nc1nc(-c2ccccc2)cs1` (stereo not given): the inhibition was 26% (inactive).
As for `Cc1cccc(CS(=O)(=O)c2ncc(Cl)c(C(=O)Nc3ccc(F)cc3)n2)c1`, the inhibition is 99.3% (active).
In the case of `N#Cc1cccc(NC(=O)COC(=O)c2ccccc2C(=O)c2ccc(Cl)c([N+](=O)[O-])c2)c1`, the inhibition is 55.9% (active).
Consider `CSc1nc(-c2ccccc2)nc(C(Cl)Cl)n1`, for which the inhibition is 59.7% (active).

Tested on in another test: not listed separately
Briefly: HIF-1a luciferase reporter signal reduction – MiaPaCa-2 cells, single concentration, counter-screen for HIF-2a inhibitor project, confirmation (AID 651589;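 active means mean inhibition of the reporter signal across four replicates at the single tested dose of 50% or more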). The conditions noted are these: MiaPaCa-2 HIF-1a luciferase reporter, desferoxamine, overnight; at 18.8 µM; stronger effect = higher value.
As for `COc1ccc2c(c1OC)C(=O)OC2Nc1nc(-c2ccccc2)cs1` (stereo not given), the inhibition is 105% (active).
Turning to `Cc1cccc(CS(=O)(=O)c2ncc(Cl)c(C(=O)Nc3ccc(F)cc3)n2)c1`, the inhibition was 86.8% (active).
As to `N#Cc1cccc(NC(=O)COC(=O)c2ccccc2C(=O)c2ccc(Cl)c([N+](=O)[O-])c2)c1`, the inhibition was 108% (active).
Consider `CSc1nc(-c2ccccc2)nc(C(Cl)Cl)n1`, for which the inhibition is 105% (active).

Tested on in a further test: not listed separately
The experiment in a line: inhibitors of PAF-induced NFkB signaling in CF airway cells, dose response, cell-based, uHTS hits, panel, cytotoxicity readout (AID 624344). The conditions noted are these: CF bronchial epithelial cells, PAF-induced NFkB reporter inhibition, with PAF, run 1; at 79 µM (top of the series) unless noted.
`COc1ccc2c(c1OC)C(=O)OC2Nc1nc(-c2ccccc2)cs1` (stereo not given): the inhibition came out at 109%.
Regarding `OCCNc1nc(Nc2ccc(Cl)c(Cl)c2)nc2ccccc12`, the inhibition stood at 110%.
As for `N#Cc1cccc(NC(=O)COC(=O)c2ccccc2C(=O)c2ccc(Cl)c([N+](=O)[O-])c2)c1`, the inhibition came to 103%.

Tested on in another test: not listed separately
The description is as above. To be noted: CF bronchial epithelial cells, PAF-induced NFkB reporter inhibition, with PAF, run 2; at 79 µM (top of the series) unless noted.
For the compound `COc1ccc2c(c1OC)C(=O)OC2Nc1nc(-c2ccccc2)cs1` (stereo not given), the inhibition was found to be 103%.
Consider `OCCNc1nc(Nc2ccc(Cl)c(Cl)c2)nc2ccccc12`, for which the inhibition was determined as 105%.
Take `N#Cc1cccc(NC(=O)COC(=O)c2ccccc2C(=O)c2ccc(Cl)c([N+](=O)[O-])c2)c1`: the inhibition is 111%.
